Results: the supplement of paper PMC12282887
± gives the standard deviation of the averaged measurements.

Tests used:
Test in all cases: promoter activity interaction Z-score (Lux/OD deviation from empty-vector control); higher = stronger promoter induction by the compound
[1] = system: E. coli BW25113 acrABp lux reporter
Procedure, shortened: (§1)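 E. coli BW25113 luxCDABE reporter strains grew at 37°C in 40 µl LB Lennox in 384-well plates, with OD600 and luminescence read every 30 min for 12 h. After integration over 0–8 h for wild type or 1–9 h for deletion strains, wells under 10% of the median growth value were removed. Each score is the Z-transformed residual of growth-normalised luminescence fitted against a control.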

[2] = system: E. coli BW25113 micFp lux reporter
Procedure, shortened: as §1

[3] = system: E. coli BW25113 ompFp lux reporter
Procedure, shortened: as §1

[4] = system: E. coli BW25113 robp lux reporter
Procedure, shortened: as §1

[5] = system: E. coli BW25113 soxSp lux reporter
Procedure, shortened: as §1

[6] = system: E. coli BW25113 tolCp lux reporter
Procedure, shortened: as §1

[7] = 0.062 µg/ml, genetic background: wild type
[8] = 0.062 µg/ml, genetic background: ΔmarA
[9] = 0.062 µg/ml, genetic background: Δrob
[10] = 0.062 µg/ml, genetic background: ΔsoxS
[11] = 0.12 µg/ml, genetic background: wild type
[12] = 0.12 µg/ml, genetic background: ΔmarA
[13] = 0.12 µg/ml, genetic background: Δrob
[14] = 0.12 µg/ml, genetic background: ΔsoxS
[15] = 0.25 µg/ml, genetic background: wild type
[16] = 0.25 µg/ml, genetic background: ΔmarA
[17] = 0.25 µg/ml, genetic background: Δrob
[18] = 0.25 µg/ml, genetic background: ΔsoxS
[19] = 0.49 µg/ml, genetic background: wild type
[20] = 0.49 µg/ml, genetic background: ΔmarA
[21] = 0.49 µg/ml, genetic background: Δrob
[22] = 0.49 µg/ml, genetic background: ΔsoxS
[23] = 11.9 µg/ml, genetic background: wild type
[24] = 11.9 µg/ml, genetic background: ΔmarA
[25] = 11.9 µg/ml, genetic background: Δrob
[26] = 11.9 µg/ml, genetic background: ΔsoxS
[27] = 23.7 µg/ml, genetic background: wild type
[28] = 23.7 µg/ml, genetic background: ΔmarA
[29] = 23.7 µg/ml, genetic background: Δrob
[30] = 23.7 µg/ml, genetic background: ΔsoxS
[31] = 47.4 µg/ml, genetic background: wild type
[32] = 47.4 µg/ml, genetic background: ΔmarA
[33] = 47.4 µg/ml, genetic background: Δrob
[34] = 47.4 µg/ml, genetic background: ΔsoxS
[35] = 94.8 µg/ml, genetic background: wild type
[36] = 94.8 µg/ml, genetic background: ΔmarA

SMILES: CN(C)c1ccc(O)c2c1C[C@H]1C[C@H]3[C@H](N(C)C)C(O)=C(C(N)=O)C(=O)[C@@]3(O)C(O)=C1C2=O [Minocycline]
- promoter activity interaction Z-score [1, 7]: -0.0516 ± 0.1
- promoter activity interaction Z-score [1, 8]: 0.0987 ± 0.99
- promoter activity interaction Z-score [1, 9]: 0.189 ± 0.07
- promoter activity interaction Z-score [1, 10]: -0.577 ± 0.76
- promoter activity interaction Z-score [1, 11]: 0.0573 ± 0.042
- promoter activity interaction Z-score [1, 12]: 0.356 ± 1.1
- promoter activity interaction Z-score [1, 13]: 0.339 ± 0.34
- promoter activity interaction Z-score [1, 14]: 0.263 ± 0.16
- promoter activity interaction Z-score [1, 15]: 0.223 ± 0.18
- promoter activity interaction Z-score [1, 16]: 0.273 ± 0.88
- promoter activity interaction Z-score [1, 17]: 0.387 ± 0.58
- promoter activity interaction Z-score [1, 18]: 0.196 ± 0.47
- promoter activity interaction Z-score [1, 19]: 2.47 ± 0.56
- promoter activity interaction Z-score [1, 20]: 0.55 ± 0.59
- promoter activity interaction Z-score [1, 21]: 2.62 ± 0.41
- promoter activity interaction Z-score [1, 22]: 2.95 ± 1.3
- promoter activity interaction Z-score [2, 7]: 0.172 ± 0.028
- promoter activity interaction Z-score [2, 8]: -0.151 ± 0.19
- promoter activity interaction Z-score [2, 9]: 0.0108 ± 0.022
- promoter activity interaction Z-score [2, 10]: -0.429 ± 0.019
- promoter activity interaction Z-score [2, 11]: 0.33 ± 0.72
- promoter activity interaction Z-score [2, 12]: -0.0481 ± 0.0079
- promoter activity interaction Z-score [2, 13]: -0.075 ± 0.12
- promoter activity interaction Z-score [2, 14]: 0.127 ± 0.026
- promoter activity interaction Z-score [2, 15]: 0.933 ± 0.82
- promoter activity interaction Z-score [2, 16]: -0.106 ± 0.069
- promoter activity interaction Z-score [2, 17]: 0.138 ± 0.07
- promoter activity interaction Z-score [2, 18]: -0.0781 ± 0.17
- promoter activity interaction Z-score [2, 19]: 1.77 ± 1.9
- promoter activity interaction Z-score [2, 20]: 0.182 ± 0.15
- promoter activity interaction Z-score [2, 21]: 0.0732 ± 0.00089
- promoter activity interaction Z-score [2, 22]: 0.743 ± 0.81
- promoter activity interaction Z-score [3, 7]: 0.0637 ± 0.43
- promoter activity interaction Z-score [3, 8]: -0.699 ± 0.25
- promoter activity interaction Z-score [3, 9]: 0.129 ± 0.49
- promoter activity interaction Z-score [3, 10]: -0.457 ± 0.12
- promoter activity interaction Z-score [3, 11]: 0.41 ± 0.83
- promoter activity interaction Z-score [3, 12]: 0.0821 ± 0.38
- promoter activity interaction Z-score [3, 13]: 0.365 ± 0.77
- promoter activity interaction Z-score [3, 14]: 0.49 ± 0.25
- promoter activity interaction Z-score [3, 15]: 0.511 ± 0.43
- promoter activity interaction Z-score [3, 16]: -0.386 ± 0.46
- promoter activity interaction Z-score [3, 17]: 0.978 ± 0.71
- promoter activity interaction Z-score [3, 18]: 0.461 ± 0.59
- promoter activity interaction Z-score [3, 19]: 1.65 ± 0.69
- promoter activity interaction Z-score [3, 20]: 1.7 ± 0.75
- promoter activity interaction Z-score [3, 21]: 1.71 ± 1.5
- promoter activity interaction Z-score [3, 22]: 2.93 ± 0.19
- promoter activity interaction Z-score [4, 7]: -0.379 ± 0.35
- promoter activity interaction Z-score [4, 8]: -0.0848 ± 0.76
- promoter activity interaction Z-score [4, 9]: 0.746 ± 0.51
- promoter activity interaction Z-score [4, 10]: -0.6221 ± 0.0048
- promoter activity interaction Z-score [4, 11]: 0.195 ± 0.02
- promoter activity interaction Z-score [4, 12]: 0.369 ± 0.11
- promoter activity interaction Z-score [4, 13]: 0.83 ± 0.12
- promoter activity interaction Z-score [4, 14]: 0.357 ± 0.091
- promoter activity interaction Z-score [4, 15]: 0.736 ± 1.1
- promoter activity interaction Z-score [4, 16]: 0.349 ± 0.033
- promoter activity interaction Z-score [4, 17]: 1.12 ± 0.15
- promoter activity interaction Z-score [4, 18]: -0.142 ± 0.44
- promoter activity interaction Z-score [4, 19]: 0.715 ± 0.67
- promoter activity interaction Z-score [4, 20]: 0.586 ± 0.056
- promoter activity interaction Z-score [4, 21]: 0.685 ± 1.6
- promoter activity interaction Z-score [4, 22]: 0.64 ± 1.7
- promoter activity interaction Z-score [5, 7]: 0.269 ± 0.16
- promoter activity interaction Z-score [5, 8]: -0.245 ± 0.04
- promoter activity interaction Z-score [5, 9]: 0.0739 ± 0.0036
- promoter activity interaction Z-score [5, 10]: -0.185 ± 0.069
- promoter activity interaction Z-score [5, 11]: 0.291 ± 0.56
- promoter activity interaction Z-score [5, 12]: 0.0029 ± 0.014
- promoter activity interaction Z-score [5, 13]: -0.102 ± 0.055
- promoter activity interaction Z-score [5, 14]: 0.203 ± 0.098
- promoter activity interaction Z-score [5, 15]: 0.499 ± 0.44
- promoter activity interaction Z-score [5, 16]: -0.0485 ± 0.1
- promoter activity interaction Z-score [5, 17]: 0.0791 ± 0.26
- promoter activity interaction Z-score [5, 18]: -0.114 ± 0.015
- promoter activity interaction Z-score [5, 19]: 0.538 ± 0.72
- promoter activity interaction Z-score [5, 20]: 0.583 ± 0.97
- promoter activity interaction Z-score [5, 21]: 0.542 ± 0.91
- promoter activity interaction Z-score [5, 22]: 0.336 ± 0.25
- promoter activity interaction Z-score [6, 7]: -0.706 ± 0.049
- promoter activity interaction Z-score [6, 8]: -0.479 ± 0.52
- promoter activity interaction Z-score [6, 9]: -0.423 ± 0.84
- promoter activity interaction Z-score [6, 10]: -0.991 ± 0.75
- promoter activity interaction Z-score [6, 11]: 0.000824 ± 0.27
- promoter activity interaction Z-score [6, 12]: -0.0931 ± 0.19
- promoter activity interaction Z-score [6, 13]: -0.00328 ± 1.2
- promoter activity interaction Z-score [6, 14]: 0.557 ± 0.39
- promoter activity interaction Z-score [6, 15]: -0.22 ± 0.98
- promoter activity interaction Z-score [6, 16]: -0.201 ± 0.28
- promoter activity interaction Z-score [6, 17]: 0.646 ± 0.087
- promoter activity interaction Z-score [6, 18]: -0.226 ± 0.84
- promoter activity interaction Z-score [6, 19]: -0.114 ± 0.25
- promoter activity interaction Z-score [6, 20]: 0.0123 ± 0.63
- promoter activity interaction Z-score [6, 21]: 0.966 ± 0.27
- promoter activity interaction Z-score [6, 22]: 0.526 ± 0.79

SMILES: NCCc1ccc(O)c(O)c1 [Dopamine]
- promoter activity interaction Z-score [1, 23]: 0.174 ± 0.27
- promoter activity interaction Z-score [1, 24]: -0.87 ± 0.6
- promoter activity interaction Z-score [1, 25]: -0.259 ± 0.25
- promoter activity interaction Z-score [1, 26]: 0.316 ± 0.49
- promoter activity interaction Z-score [1, 27]: -0.0683 ± 0.28
- promoter activity interaction Z-score [1, 28]: -0.0201 ± 0.65
- promoter activity interaction Z-score [1, 29]: -0.428 ± 0.0062
- promoter activity interaction Z-score [1, 30]: -0.0876 ± 0.18
- promoter activity interaction Z-score [1, 31]: 0.18 ± 0.084
- promoter activity interaction Z-score [1, 32]: -1.12 ± 0.53
- promoter activity interaction Z-score [1, 33]: -0.499 ± 0.094
- promoter activity interaction Z-score [1, 34]: -0.0203 ± 0.46
- promoter activity interaction Z-score [1, 35]: -0.304 ± 0.4
- promoter activity interaction Z-score [1, 36]: -0.754 ± 0.56
- promoter activity interaction Z-score ([1]; 94.8 µg/ml, genetic background: Δrob): -0.623 ± 0.094
- promoter activity interaction Z-score ([1]; 94.8 µg/ml, genetic background: ΔsoxS): -0.852 ± 0.031
- promoter activity interaction Z-score [2, 23]: -0.0957 ± 0.4
- promoter activity interaction Z-score [2, 24]: -0.00669 ± 0.09
- promoter activity interaction Z-score [2, 25]: -0.0714 ± 0.048
- promoter activity interaction Z-score [2, 26]: -0.289 ± 0.13
- promoter activity interaction Z-score [2, 27]: 0.149 ± 0.39
- promoter activity interaction Z-score [2, 28]: 0.0171 ± 0.089
- promoter activity interaction Z-score [2, 29]: -0.0648 ± 0.13
- promoter activity interaction Z-score [2, 30]: -0.0534 ± 0.087
- promoter activity interaction Z-score [2, 31]: -0.077 ± 0.31
- promoter activity interaction Z-score [2, 32]: -0.0143 ± 0.025
- promoter activity interaction Z-score [2, 33]: -0.12 ± 0.027
- promoter activity interaction Z-score [2, 34]: -0.221 ± 0.014
- promoter activity interaction Z-score [2, 35]: -0.3274 ± 0.00091
- promoter activity interaction Z-score [2, 36]: 0.0328 ± 0.11
